From the supplement of paper PMC11732987, “Enantioselective OTUD7B fragment discovery through chemoproteomics screening and high-throughput optimisation” (Communications Chemistry, 2025)

How the values were obtained:
Test in all cases: log2 ratio of Biotin-Ahx-Ub-VS probe labelling (fragment/DMSO); higher = less target engagement (more negative = stronger competition), active = hit call of the paper (q ≤ 0.05, log2 ratio ≤ -1)
Conditions in all cases: compound concentration: 200 uM; treatment time: 3 h
OTUD6B = target: T1, OTUD6B (UniProt Q8N6M0)
T1 sequence (whole entry): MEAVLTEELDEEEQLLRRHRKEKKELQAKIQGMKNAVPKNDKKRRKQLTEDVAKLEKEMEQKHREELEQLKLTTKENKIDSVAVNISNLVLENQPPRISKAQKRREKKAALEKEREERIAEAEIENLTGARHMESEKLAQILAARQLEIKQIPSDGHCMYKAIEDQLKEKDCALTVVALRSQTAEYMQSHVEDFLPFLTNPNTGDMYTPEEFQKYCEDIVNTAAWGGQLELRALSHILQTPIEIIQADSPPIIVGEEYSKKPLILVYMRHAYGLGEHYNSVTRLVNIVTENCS
How it was run: (§1)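 Each value is an average log2 ratio of fragment to vehicle, tested by unpaired t-test. The underlying Spectronaut label-free quantities were global-median-normalised, and only proteins with ≥2 unique peptides were included. Triplicate HEK293T lysate samples (495 µg) were exposed to fragment at 200 µM or vehicle for 3 h, then to Biotin-Ahx-Ub-VS at 0.5 µM final for 1 h, before NeutrAvidin enrichment of labelled DUBs, LysC and trypsin digestion, and diaPASEF LC-MS/MS.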

OTUD7B = target: T2, OTUD7B (UniProt Q6GQQ9)
T2 sequence (whole entry): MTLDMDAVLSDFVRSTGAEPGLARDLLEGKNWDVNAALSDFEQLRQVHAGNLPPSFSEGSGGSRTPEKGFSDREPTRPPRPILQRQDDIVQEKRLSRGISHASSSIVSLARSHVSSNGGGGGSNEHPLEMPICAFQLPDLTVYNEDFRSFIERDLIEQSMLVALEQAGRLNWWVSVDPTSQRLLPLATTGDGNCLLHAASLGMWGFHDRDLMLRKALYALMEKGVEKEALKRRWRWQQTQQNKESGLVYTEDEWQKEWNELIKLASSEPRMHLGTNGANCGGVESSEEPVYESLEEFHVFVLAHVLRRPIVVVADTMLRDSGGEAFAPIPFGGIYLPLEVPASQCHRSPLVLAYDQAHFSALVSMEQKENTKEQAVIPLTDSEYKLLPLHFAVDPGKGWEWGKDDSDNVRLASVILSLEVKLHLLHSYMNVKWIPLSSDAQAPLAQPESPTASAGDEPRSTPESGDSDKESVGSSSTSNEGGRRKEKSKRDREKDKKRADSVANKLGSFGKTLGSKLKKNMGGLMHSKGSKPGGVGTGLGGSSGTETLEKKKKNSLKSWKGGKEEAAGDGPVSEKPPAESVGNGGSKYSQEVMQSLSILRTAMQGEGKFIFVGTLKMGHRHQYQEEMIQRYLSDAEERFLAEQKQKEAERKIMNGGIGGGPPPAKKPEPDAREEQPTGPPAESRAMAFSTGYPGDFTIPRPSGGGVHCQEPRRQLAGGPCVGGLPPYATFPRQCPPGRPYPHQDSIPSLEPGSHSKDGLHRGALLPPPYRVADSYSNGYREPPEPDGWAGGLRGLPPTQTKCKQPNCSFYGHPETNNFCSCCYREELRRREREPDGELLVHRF
How it was run: as §1

PRPF8 = PRPF8 (UniProt Q6P2Q9)
How it was run: as §1

PSMD7 = target: T3, PSMD7 (UniProt P51665)
T3 sequence (whole entry): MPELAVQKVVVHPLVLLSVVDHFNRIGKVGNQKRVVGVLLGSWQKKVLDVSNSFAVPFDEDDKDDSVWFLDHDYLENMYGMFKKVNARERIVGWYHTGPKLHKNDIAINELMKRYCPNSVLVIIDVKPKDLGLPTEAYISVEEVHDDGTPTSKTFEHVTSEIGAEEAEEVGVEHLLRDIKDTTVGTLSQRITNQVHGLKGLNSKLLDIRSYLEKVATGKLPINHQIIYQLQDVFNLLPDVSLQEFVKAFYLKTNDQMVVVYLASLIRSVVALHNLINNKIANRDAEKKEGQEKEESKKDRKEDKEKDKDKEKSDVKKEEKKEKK
How it was run: as §1

UCHL1 = UCHL1 (UniProt P09936)
How it was run: as §1

UCHL3 = target: T4, UCHL3 (UniProt P15374)
T4 sequence (whole entry): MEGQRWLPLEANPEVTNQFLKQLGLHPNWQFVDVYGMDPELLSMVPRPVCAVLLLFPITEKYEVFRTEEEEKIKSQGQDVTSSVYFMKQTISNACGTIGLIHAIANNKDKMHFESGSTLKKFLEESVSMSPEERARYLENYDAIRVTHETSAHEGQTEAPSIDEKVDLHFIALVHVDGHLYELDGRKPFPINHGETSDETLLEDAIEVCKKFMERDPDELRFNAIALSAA
How it was run: as §1

UCHL5 = target: T5, UCHL5 (UniProt Q9Y5K5)
T5 sequence (whole entry): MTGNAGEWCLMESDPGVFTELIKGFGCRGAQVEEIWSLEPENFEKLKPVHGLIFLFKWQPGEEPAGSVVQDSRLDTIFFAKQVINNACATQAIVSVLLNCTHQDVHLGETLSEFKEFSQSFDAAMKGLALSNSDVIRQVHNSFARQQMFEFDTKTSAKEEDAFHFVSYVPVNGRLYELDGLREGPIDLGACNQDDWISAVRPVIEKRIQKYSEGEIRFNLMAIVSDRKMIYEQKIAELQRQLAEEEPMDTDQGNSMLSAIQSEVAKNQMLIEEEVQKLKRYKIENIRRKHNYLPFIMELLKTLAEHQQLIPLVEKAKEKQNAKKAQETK
How it was run: as §1

USP10 = USP10 (UniProt Q14694)
How it was run: as §1

USP15 = target: T6, USP15 (UniProt Q9Y4E8)
T6 sequence (whole entry): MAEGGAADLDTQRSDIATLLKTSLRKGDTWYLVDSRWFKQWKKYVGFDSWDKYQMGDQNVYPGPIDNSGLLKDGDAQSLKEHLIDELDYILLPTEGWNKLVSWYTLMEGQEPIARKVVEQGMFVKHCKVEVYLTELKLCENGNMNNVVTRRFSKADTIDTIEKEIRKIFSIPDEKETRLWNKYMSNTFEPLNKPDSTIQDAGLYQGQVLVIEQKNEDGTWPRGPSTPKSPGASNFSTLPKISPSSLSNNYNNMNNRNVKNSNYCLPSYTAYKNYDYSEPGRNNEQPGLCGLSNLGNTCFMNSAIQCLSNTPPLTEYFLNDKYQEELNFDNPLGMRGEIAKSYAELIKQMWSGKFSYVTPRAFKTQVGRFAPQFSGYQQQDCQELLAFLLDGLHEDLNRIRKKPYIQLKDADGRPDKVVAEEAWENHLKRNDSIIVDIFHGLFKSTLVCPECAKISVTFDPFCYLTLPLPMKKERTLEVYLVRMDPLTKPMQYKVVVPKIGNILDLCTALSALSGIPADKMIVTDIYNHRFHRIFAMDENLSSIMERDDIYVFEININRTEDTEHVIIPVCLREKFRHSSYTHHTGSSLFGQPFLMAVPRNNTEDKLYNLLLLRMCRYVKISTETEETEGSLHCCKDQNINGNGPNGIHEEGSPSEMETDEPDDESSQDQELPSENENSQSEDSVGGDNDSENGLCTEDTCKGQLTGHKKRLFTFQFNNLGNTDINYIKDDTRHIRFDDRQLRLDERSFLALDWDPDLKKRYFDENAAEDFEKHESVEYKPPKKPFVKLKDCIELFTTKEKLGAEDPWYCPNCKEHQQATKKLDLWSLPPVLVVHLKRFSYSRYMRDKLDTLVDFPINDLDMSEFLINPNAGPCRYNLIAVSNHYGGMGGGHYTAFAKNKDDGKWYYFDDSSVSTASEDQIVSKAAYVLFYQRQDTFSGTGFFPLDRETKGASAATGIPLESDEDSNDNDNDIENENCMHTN
How it was run: as §1

USP16 = USP16 (UniProt Q9Y5T5)
How it was run: as §1

Measured: log2 ratio of Biotin-Ahx-Ub-VS probe labelling

Sequence of USP10 (Q14694 whole entry): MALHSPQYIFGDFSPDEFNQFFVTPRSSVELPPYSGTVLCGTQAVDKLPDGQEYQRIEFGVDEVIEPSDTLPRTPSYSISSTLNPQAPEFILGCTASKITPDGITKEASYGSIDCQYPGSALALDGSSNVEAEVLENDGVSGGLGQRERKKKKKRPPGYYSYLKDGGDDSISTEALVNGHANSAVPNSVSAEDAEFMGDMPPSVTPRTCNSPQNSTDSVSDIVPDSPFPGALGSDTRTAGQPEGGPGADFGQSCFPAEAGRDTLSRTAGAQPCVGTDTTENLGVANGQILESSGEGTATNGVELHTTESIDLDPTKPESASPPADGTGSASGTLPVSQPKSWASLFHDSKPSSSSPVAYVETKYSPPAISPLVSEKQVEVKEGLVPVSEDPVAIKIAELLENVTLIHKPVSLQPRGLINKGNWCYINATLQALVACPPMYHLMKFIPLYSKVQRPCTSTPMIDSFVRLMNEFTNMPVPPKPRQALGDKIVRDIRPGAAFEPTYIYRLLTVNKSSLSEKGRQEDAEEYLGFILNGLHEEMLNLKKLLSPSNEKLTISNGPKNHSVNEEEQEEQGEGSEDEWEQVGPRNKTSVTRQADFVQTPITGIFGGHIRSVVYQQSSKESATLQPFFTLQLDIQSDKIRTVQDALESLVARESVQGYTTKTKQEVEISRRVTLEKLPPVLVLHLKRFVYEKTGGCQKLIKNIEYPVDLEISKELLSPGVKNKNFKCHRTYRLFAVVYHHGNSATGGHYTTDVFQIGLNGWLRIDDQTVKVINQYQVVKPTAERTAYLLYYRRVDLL
Sequence of USP16 (Q9Y5T5 whole entry, looked up): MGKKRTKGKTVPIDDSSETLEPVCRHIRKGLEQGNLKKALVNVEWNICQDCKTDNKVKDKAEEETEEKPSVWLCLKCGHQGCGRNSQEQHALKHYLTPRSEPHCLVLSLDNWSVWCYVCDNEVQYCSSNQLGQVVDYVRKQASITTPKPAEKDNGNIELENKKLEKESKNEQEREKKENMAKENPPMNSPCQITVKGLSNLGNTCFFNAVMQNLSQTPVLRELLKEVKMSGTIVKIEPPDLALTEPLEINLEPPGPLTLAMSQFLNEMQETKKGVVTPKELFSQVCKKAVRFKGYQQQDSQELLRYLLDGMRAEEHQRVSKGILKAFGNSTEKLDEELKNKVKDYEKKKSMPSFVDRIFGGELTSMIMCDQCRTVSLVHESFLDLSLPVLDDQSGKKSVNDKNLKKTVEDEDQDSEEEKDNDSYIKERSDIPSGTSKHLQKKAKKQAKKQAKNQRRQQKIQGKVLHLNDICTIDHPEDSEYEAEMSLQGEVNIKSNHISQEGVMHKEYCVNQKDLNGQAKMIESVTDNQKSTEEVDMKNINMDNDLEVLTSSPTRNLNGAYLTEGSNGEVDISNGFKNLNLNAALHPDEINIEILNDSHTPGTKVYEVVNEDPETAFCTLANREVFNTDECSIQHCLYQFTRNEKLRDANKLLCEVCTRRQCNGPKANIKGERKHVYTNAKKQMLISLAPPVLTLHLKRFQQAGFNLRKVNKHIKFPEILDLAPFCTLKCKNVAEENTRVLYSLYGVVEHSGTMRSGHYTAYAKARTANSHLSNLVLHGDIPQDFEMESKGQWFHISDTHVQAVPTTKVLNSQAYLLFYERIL
Sequence of UCHL1 (P09936 whole entry, looked up): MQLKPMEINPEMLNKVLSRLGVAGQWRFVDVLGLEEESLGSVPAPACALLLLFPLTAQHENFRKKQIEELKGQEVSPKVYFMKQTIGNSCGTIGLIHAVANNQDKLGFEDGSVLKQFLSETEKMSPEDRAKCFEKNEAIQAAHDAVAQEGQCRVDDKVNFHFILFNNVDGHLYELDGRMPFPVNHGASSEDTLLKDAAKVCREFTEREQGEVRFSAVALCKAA

O=C(CCl)NC1CCN(C(=O)C2CCCCC2)CC1
inactive: OTUD6B 0.191 | OTUD7B -0.643 | PRPF8 0.0534 | PSMD7 -0.106 | UCHL1 -0.513 | UCHL3 0.338 | UCHL5 0.125 | USP10 -0.0591 | USP15 -0.0587 | USP16 -0.0778
